# Source: PubChem BioAssay AID435022 (Sanford-Burnham Center for Chemical Genomics, 2010)
# Where “and” joins values, the source holds several entries; their conditions need not be identical. Equal entries are not always repeated. Screen size: about 330,000 compounds; about 1,100 (0.33%) were called active. Cut-off read from the data, not from the text of the source: active = inhibition above about 35%; inactive = the rest. This excerpt belongs to a sample that is enriched for actives. More than one record can exist for a structure, and the calls need not agree.
# Test: lowers stimulated NF-kB luciferase signal in 697 B cells – cell-based, luminescence, uHTS, B-cell NF-kB inhibitor project, primary screen (AID 435022)
# Settings: 697 B-cell NF-kB luciferase reporter, PMA/ionomycin, 16 h; at 4 µM; stronger effect = higher value
row,Compound,inhibition
1,CNC(=O)c1csc(Cc2c(Cl)sc3ccc(Cl)cc23)n1,-20.2% (inactive)
2,NC(=O)CC(NC(=O)Cc1cccc2ccccc12)c1ccc(NCc2cc(F)ccc2F)c([N+](=O)[O-])c1 (stereo not drawn),9.25% (inactive)
3,COc1ccc(C(=O)NC2CCCc3c2cnn3-c2cccc(C)c2C)c(OC)n1 (stereo not drawn),-399% (inactive)
4,Cc1cc(C(=O)CSc2nc(N)cc(=O)[nH]2)c(C)n1-c1cccc(F)c1,-32.2% (inactive)
5,CN(C)S(=O)(=O)c1ccc(N2CCCC2)c(C(=O)Nc2ccc(Br)cc2F)c1,9.57% (inactive)
6,Cc1ccc(C(=O)C[n+]2cc(-c3ccccc3)n3c2CCCCC3)cc1,38.8% (active) and 16% (inactive)
7,O=C(C1CCC1)N1CCN(S(=O)(=O)c2ccc([N+](=O)[O-])cc2)CC1,38.2% (active)
8,COc1ccc(C(=O)n2nc(-c3ccc(C)cc3)nc2N)cc1OC,7.38% (inactive)
9,CN1CCN(C(=O)CCc2nc(-c3ccc(Cl)cc3)no2)CC1,-2.08% (inactive)
10,O=C1Nc2ccc(Br)cc2/C1=N/N=C/C1=C(N2CCOCC2)C(=C\c2ccccc2)/CC1,13.3% (inactive)
11,COc1ccc(C(=O)NC2CC(C)(C)Cc3c2cnn3-c2ccccc2C)o1 (stereo not drawn),4.57% (inactive)
12,O=c1cc(-c2ccccc2)nc(N2CCCCC2)[nH]1,11.5% (inactive)
13,C/C=C(/C)C(=O)OC1Cc2c(ccc3ccc(=O)oc23)OC1(C)C (stereo not drawn),47.2% (active)
14,CCC(C)(C(=O)Nc1ccccc1C)N(C(=O)CNC(C)=O)c1ccc(C)cc1 (stereo not drawn),14.7% (inactive)
15,O=C(Nc1ccc(C(F)(F)F)cc1)c1cccc(-n2cnnn2)c1,-26.7% (inactive)
16,COc1cc2c(cc1OC)CN(C(=O)c1cc(=O)c3ccccc3o1)CC2,-14.7% (inactive)
17,CN1CC(c2ccccc2)C2(COc3ccccc3C2=O)C12C(=O)Nc1ccccc12 (stereo not drawn),11.7% (inactive)
18,O=C(CSc1nc(-c2ccccc2)cs1)Nc1cccc([N+](=O)[O-])c1,1.61% (inactive)
19,O=C(O)CN(Cc1ccco1)S(=O)(=O)c1ccccc1,18.8% (inactive)
20,COc1ccc(C(=O)CSc2n[nH]c(N)n2)cc1,4.97% (inactive)
21,CN=c1scc(-c2cc(OC)ccc2OC)n1/N=C/c1c(C)[nH]c2ccccc12,-18% (inactive)
22,Cc1cccc(C(=O)Nc2ccc(CC(=O)O)cc2)c1,40.2% (active)
23,Cn1c(=O)cc(SCC(=O)N2CCCC2)c2cc(Cl)ccc21,52.4% (active)
